From the supplement of paper PMC10849652
About 7,900 targets were measured; listed, in parts, are those with a hit and a random draw of the rest. About 0.6% of all pairs of compound and target were hits. Unmarked numbers belong to inactive results.

Legend:
Assay in all cases: log2 fold change, soluble protein after heating vs DMSO (PISA); higher = thermal stabilisation; K562 cells, 10 uM, 30 min; active = over 0.2 and 3.5 SD of the protein, either way, in both replicates (recomputed)
[1] = compound: NC(=O)Nc1cc(-c2cccc(F)c2)sc1C(=O)N[C@H]1CCCNC1
Summary of the method: (§1)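 For each measurement, 10 μM compound was applied for 30 min to K562 cells at 2×10^6 cells/mL. Aliquots were heated for 3 min across 48°C-58°C, pooled, and extracted in PBS with 0.5% NP-40 at 4°C; the supernatant after 21,000xg for 90 min was soluble protein. This was quantified by TMTpro 16plex LC-MS/MS with channel sums equalised, and thermal stability was reported relative to control samples from duplicates, on a log2 fold-change scale.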

[2] = compound: NC(=O)c1cnc(N[C@@H]2CCCC[C@@H]2N)nc1Nc1cccc(-n2nccn2)c1
Summary of the method: as §1

[3] = compound: NC1(c2ccc(-c3nc4ccn5c(=O)[nH]nc5c4cc3-c3ccccc3)cc2)CCC1
Summary of the method: as §1

[4] = compound: NCC(=O)Nc1ccc(-n2nc(C(F)(F)F)cc2-c2ccc3c(ccc4ccccc43)c2)cc1
Summary of the method: as §1

entinostat = compound: Nc1ccccc1NC(=O)c1ccc(CNC(=O)OCc2cccnc2)cc1 [entinostat]
Summary of the method: as §1

vorinostat = compound: O=C(CCCCCCC(=O)Nc1ccccc1)NO [vorinostat]
Summary of the method: as §1

citarinostat = compound: O=C(CCCCCCNC(=O)c1cnc(N(c2ccccc2)c2ccccc2Cl)nc1)NO [citarinostat]
Summary of the method: as §1

silmitasertib = compound: O=C(O)c1ccc2c(c1)nc(Nc1cccc(Cl)c1)c1ccncc12 [silmitasertib]
Summary of the method: as §1

[5] = compound: O=C1NC(=O)C(c2cnc3ccccn23)=C1c1cn2c3c(cc(F)cc13)CN(C(=O)N1CCCCC1)CC2
Summary of the method: as §1

[6] = compound: c1cc(OCCN2CCCCC2)cc(-c2n[nH]c3ccc(-c4nnc[nH]4)cc23)c1
Summary of the method: as §1

entospletinib = compound: c1cn2cc(-c3ccc4cn[nH]c4c3)nc(Nc3ccc(N4CCOCC4)cc3)c2n1 [entospletinib]
Summary of the method: as §1

Chain of UniProt Q9UPN7 (Q9UPN7 whole entry, looked up): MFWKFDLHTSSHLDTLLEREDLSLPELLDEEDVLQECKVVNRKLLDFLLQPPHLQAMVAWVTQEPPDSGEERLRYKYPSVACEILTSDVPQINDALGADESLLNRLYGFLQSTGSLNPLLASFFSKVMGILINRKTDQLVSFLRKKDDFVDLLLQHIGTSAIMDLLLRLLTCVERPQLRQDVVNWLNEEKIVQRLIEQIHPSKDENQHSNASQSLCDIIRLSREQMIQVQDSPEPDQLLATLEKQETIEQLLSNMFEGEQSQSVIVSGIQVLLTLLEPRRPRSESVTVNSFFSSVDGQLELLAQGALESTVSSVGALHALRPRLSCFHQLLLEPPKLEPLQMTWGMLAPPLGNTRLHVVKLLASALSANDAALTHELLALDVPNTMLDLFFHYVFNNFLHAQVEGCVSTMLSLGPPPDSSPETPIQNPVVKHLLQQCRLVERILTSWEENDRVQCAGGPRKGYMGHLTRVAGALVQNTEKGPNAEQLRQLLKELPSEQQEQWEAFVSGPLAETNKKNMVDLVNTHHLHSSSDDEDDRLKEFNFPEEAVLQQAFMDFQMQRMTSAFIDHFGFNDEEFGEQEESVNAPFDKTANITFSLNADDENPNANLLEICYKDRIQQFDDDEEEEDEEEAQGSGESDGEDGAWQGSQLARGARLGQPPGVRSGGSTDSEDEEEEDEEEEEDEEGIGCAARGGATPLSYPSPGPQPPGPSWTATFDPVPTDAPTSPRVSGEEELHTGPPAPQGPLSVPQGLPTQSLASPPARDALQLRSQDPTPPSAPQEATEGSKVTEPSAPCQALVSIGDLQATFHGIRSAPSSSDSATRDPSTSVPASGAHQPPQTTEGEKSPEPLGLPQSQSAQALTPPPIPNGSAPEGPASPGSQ
Chain of UniProt Q8WUK0 (Q8WUK0 whole entry, looked up): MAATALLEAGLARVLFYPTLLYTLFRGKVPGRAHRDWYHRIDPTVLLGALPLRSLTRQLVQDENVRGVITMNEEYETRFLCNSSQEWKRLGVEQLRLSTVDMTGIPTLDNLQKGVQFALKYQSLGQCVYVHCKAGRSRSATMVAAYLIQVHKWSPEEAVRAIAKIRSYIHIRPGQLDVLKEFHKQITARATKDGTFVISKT
Chain of UniProt Q15111 (Q15111 whole entry, looked up): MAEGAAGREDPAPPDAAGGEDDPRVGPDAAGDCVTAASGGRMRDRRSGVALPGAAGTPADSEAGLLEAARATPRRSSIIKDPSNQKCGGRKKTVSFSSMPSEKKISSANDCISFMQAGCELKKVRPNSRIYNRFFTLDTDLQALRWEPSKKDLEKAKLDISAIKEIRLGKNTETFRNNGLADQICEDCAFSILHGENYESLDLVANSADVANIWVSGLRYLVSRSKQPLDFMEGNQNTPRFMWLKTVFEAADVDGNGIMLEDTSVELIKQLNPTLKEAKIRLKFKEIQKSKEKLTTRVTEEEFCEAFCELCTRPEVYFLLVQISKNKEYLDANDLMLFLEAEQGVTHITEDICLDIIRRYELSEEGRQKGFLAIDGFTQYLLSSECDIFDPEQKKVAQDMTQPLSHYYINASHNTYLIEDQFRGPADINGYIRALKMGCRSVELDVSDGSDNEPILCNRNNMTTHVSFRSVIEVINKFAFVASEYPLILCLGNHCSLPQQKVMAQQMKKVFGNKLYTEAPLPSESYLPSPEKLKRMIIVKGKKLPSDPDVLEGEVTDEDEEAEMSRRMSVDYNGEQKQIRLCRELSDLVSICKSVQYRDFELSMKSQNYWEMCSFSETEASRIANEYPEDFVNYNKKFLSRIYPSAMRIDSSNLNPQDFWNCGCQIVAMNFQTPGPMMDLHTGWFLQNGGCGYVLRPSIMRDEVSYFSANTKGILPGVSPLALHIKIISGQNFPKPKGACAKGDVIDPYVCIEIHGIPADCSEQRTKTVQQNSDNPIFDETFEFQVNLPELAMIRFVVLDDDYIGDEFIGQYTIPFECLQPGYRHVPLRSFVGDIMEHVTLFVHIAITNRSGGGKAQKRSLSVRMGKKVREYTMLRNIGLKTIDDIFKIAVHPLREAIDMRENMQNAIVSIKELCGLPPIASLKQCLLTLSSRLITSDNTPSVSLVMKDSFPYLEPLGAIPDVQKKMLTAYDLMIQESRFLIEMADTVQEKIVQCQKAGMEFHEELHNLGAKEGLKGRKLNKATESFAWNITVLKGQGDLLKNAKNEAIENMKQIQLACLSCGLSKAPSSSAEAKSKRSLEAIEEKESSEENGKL
Chain of UniProt Q8IZL8 (Q8IZL8 whole entry, looked up): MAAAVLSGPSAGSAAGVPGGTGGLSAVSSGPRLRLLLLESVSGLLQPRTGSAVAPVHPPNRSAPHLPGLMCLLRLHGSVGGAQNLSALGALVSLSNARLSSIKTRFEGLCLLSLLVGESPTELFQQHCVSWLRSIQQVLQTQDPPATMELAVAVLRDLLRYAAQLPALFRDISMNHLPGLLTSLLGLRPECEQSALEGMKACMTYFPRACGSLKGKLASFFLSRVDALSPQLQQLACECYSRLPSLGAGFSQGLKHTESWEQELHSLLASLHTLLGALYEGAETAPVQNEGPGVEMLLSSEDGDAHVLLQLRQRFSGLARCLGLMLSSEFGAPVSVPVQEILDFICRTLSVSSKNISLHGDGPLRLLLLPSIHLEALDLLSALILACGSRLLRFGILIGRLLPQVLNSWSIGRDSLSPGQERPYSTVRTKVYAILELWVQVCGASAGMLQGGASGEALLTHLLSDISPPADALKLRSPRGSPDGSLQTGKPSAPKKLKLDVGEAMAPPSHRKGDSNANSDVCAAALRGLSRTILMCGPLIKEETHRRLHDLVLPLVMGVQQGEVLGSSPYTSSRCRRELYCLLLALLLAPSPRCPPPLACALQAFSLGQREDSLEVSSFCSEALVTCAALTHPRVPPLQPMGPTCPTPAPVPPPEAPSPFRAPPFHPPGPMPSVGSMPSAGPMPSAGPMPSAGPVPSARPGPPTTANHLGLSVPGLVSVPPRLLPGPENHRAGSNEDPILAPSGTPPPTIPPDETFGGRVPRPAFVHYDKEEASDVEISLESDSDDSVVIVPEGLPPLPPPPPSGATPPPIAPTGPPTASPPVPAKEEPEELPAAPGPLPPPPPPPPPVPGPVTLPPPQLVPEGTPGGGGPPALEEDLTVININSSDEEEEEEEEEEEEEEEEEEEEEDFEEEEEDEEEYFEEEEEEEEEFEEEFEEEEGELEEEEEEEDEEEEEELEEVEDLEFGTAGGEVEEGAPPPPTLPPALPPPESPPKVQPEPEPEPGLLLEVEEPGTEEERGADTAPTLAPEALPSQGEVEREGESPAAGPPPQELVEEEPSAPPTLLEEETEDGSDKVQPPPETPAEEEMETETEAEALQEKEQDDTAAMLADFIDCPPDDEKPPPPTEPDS
Chain of UniProt Q86W56 (Q86W56 whole entry, looked up): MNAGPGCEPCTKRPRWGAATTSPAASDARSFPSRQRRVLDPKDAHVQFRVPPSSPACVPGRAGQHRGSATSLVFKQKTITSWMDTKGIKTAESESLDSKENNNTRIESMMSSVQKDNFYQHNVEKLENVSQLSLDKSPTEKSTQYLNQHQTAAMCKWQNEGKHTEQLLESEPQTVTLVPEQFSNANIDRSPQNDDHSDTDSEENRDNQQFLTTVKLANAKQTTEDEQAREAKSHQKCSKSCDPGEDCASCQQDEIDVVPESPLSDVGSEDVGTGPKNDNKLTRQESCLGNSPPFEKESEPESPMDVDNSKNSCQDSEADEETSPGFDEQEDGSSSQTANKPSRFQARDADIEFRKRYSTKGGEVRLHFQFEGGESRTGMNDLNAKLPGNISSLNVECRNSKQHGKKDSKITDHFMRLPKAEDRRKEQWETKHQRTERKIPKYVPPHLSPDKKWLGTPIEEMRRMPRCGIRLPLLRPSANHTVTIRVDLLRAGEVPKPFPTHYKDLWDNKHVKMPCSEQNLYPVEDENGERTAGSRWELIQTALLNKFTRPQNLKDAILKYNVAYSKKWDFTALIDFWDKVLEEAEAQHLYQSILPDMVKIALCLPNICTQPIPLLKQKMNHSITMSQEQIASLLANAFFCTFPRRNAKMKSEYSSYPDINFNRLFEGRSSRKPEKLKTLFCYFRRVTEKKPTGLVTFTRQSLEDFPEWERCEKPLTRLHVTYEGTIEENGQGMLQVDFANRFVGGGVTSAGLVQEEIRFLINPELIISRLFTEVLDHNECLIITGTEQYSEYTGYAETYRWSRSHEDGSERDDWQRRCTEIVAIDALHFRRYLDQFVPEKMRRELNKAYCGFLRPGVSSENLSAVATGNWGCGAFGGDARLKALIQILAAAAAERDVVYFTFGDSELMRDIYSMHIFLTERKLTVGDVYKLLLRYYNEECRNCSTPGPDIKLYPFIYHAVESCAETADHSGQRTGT
Chain of UniProt Q9BRP1 (Q9BRP1 whole entry, looked up): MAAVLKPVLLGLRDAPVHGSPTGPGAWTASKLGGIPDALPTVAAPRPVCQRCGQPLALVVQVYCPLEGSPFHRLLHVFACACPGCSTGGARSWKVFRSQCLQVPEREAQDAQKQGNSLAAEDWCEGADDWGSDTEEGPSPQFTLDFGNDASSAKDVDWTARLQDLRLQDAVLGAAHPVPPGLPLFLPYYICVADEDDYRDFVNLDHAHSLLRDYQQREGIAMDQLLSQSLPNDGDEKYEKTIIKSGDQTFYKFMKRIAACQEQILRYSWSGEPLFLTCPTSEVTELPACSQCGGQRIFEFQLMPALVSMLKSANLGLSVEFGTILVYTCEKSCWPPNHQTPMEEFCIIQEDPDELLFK
Chain of UniProt O60256 (O60256 whole entry, looked up): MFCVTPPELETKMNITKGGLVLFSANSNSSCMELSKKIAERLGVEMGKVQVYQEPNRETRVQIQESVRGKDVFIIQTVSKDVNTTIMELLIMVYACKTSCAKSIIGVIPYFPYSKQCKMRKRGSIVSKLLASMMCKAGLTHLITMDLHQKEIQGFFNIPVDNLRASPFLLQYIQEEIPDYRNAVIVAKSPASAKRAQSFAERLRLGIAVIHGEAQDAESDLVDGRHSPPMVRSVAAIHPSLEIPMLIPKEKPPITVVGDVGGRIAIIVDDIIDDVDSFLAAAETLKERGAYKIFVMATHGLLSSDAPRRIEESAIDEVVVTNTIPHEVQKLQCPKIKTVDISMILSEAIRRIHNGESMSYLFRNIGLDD

| Target | log2 fold change [1] | log2 fold change [2] | log2 fold change [3] | log2 fold change [4] | log2 fold change (entinostat) | log2 fold change (vorinostat) | log2 fold change (citarinostat) | log2 fold change (silmitasertib) | log2 fold change [5] | log2 fold change [6] | log2 fold change (entospletinib) |
| --- | --- | --- | --- | --- | --- | --- | --- | --- | --- | --- | --- |
| PPP6R1 (UniProt Q9UPN7) | 0.023 | -0.066 | -0.09 | 0.011 | -0.018 | 0.023 | 0.054 | 0.013 | -0.055 | -0.05 | 0.033 |
| PKN2 (UniProt Q16513) | -0.055 | -0.134 | -0.051 | -0.021 | 0.105 | 0.023 | 0.073 | 0.01 | -0.008 | -0.086 | 0.007 |
| PIP4K2B (UniProt P78356) | 0.06 | 0.083 | -0.053 | 0.118 | 0.096 | 0.053 | -0.009 | 0.202 | 0.044 | 0.069 | -0.04 |
| PTPMT1 (UniProt Q8WUK0) | -0.087 | -0.264 | -0.263 | -0.166 | 0.073 | 0.049 | 0.014 | 0.032 | -0.015 | -0.082 | -0.018 |
| PDS5B (UniProt Q9NTI5) | -0.07 | -0.12 | -0.043 | -0.167 | -0.036 | -0.043 | 0.046 | 0.027 | -0.08 | 0.03 | -0.055 |
| PRCP (UniProt P42785) | 0.013 | 0.005 | -0.106 | 0.008 | 0.035 | 0.005 | 0.028 | 0 | -0.014 | 0.044 | -0.062 |
| POLR2K (UniProt P53803) | -0.04 | -0.107 | 0.017 | 0.053 | -0.01 | -0.156 | 0.13 | 0.097 | 0.002 | -0.474 (active) | 0.24 |
| PTRH2 (UniProt Q9Y3E5) | -0.061 | 0.018 | -0.001 | 0.004 | -0.016 | -0.002 | 0.047 | 0.007 | -0.089 | 0.005 | 0.019 |
| PKN1 isoform 2 (UniProt Q16512) | -0.508 (active) | -0.141 | -0.118 | -0.128 | 0.039 | 0.042 | 0.024 | 0.024 | -0.131 | -0.157 | 0.014 |
| PPP1R35 (UniProt Q8TAP8) | 0.054 | -0.004 | -0.037 | -0.002 | -0.06 | -0.089 | -0.058 | 0.003 | 0.002 | -0.001 | -0.04 |
| PIKFYVE (UniProt Q9Y2I7) | 0.029 | -0.055 | -0.256 | -0.072 | 0.09 | 0.021 | -0.047 | 0.006 | -0.069 | -0.08 | 0.003 |
| PKM isoform 2 (UniProt P14618) | 0.123 | 0.175 | -0.063 | 0.116 | 0.05 | -0.195 | -0.075 | -0.052 | 0.043 | -0.093 | 0.128 |
| PGGHG (UniProt Q32M88) | -0.036 | -0.155 | -0.051 | 0.083 | -0.033 | 0.019 | -0.009 | 0.073 | -0.076 | 0.058 | 0.023 |
| PSMD1 (UniProt Q99460) | 0.086 | 0.007 | -0.013 | 0.068 | 0.006 | 0.013 | 0.014 | -0.019 | 0.094 | -0.057 | -0.012 |
| PRPSAP2 (UniProt O60256) | -0.146 | 0.1 | 0.019 | 0.034 | -0.109 | 0.003 | -0.02 | 0.011 | -0.052 | -0.03 | -0.008 |
| PLSCR1 (UniProt O15162) | -0.092 | -0.005 | -0.111 | -0.068 | -0.212 | -0.082 | 0.05 | 0.022 | -0.081 | -0.096 | -0.045 |
| PSMD5 (UniProt Q16401) | -0.001 | 0.009 | -0.094 | -0.009 | 0.01 | 0.008 | 0.033 | 0.038 | -0.032 | -0.009 | 0.017 |
| PRMT3 (UniProt O60678) | 0.042 | -0.05 | -0.187 | -0.034 | 0.055 | 0.041 | 0.042 | -0.023 | -0.027 | -0.027 | -0.036 |
| PLCL1 (UniProt Q15111) | 0.05 | -0.035 | -0.069 | -0.01 | 0.043 | -0.012 | 0.02 | -0.475 | -0.854 (active) | 0.05 | -0.099 |
| QRSL1 (UniProt Q9H0R6) | -0.092 | -0.007 | -0.218 | -0.089 | 0.006 | -0.063 | 0.053 | -0.049 | -0.084 | -0.036 | -0.008 |
| PDCD2L (UniProt Q9BRP1) | 0.058 | 1.21 (active) | -0.018 | -0.101 | 0.036 | 0.023 | 0.06 | 0 | -0.092 | -0.001 | -0.012 |
| PISD (UniProt Q9UG56) | 0.023 | 0.019 | -0.009 | 0.045 | -0.047 | 0.069 | 0.035 | -0.019 | -0.097 | -0.006 | -0.009 |
| RAB11FIP1 (UniProt Q6WKZ4) | 0.019 | -0.121 | -0.086 | -0.009 | 0.041 | 0.091 | 0.065 | 0.016 | 0 | -0.07 | -0.018 |
| PARG (UniProt Q86W56) | 0.141 | 0.001 | -0.113 | -0.013 | 0.12 | 0.157 | 0.067 | 0.048 | 0.065 | -0.091 | -0.015 |
| PARL (UniProt Q9H300) | 0.025 | -0.06 | -0.07 | -0.09 | 0.023 | -0.07 | 0.054 | 0.032 | -0.082 | -0.017 | 0.018 |
| PELP1 (UniProt Q8IZL8) | 0.071 | -0.068 | -0.046 | 0.071 | -0.022 | -0.003 | 0.038 | 0.078 | -0.084 | -0.027 | -0.041 |
| PCGF2 (UniProt P35227) | -0.164 | -0.125 | -0.048 | -0.025 | 0.114 | -0.059 | 0.134 | 0.051 | -0.069 | -0.022 | 0 |
| PDS5A (UniProt Q29RF7) | -0.076 | -0.024 | -0.061 | 0.018 | 0.306 | 0.062 | 0.068 | 0.017 | -0.103 | -0.075 | 0.039 |
